This is an account of results in PubChem BioAssay (NCI).

Structures are written as SMILES. About 79,000 compounds went through this panel and 15% of them were active in at least one assay; those are over-represented in the sample as a whole. A number with no mark means an inactive call. The source made the active and inactive calls. Rule as the data show it: active = growth inhibition above about 70%; inactive = the rest.

The first assay in a line: NCI Yeast Anticancer Drug Screen. Data for the mlh1 rad18 strain (AID 175). The conditions noted are these: S. cerevisiae mlh1 rad18 strain growth inhibition; at 5.0 µM (retest, dose inferred, filed as 0.5); stronger effect = higher value. An outline of the steps:
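Steps: expose repair-defective yeast to compound; measure growth; express inhibition against vehicle-treated controls.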
As for `CC1CCN(CCOC(=O)C(c2ccccc2)C2C=CCCC2)C1C` (stereo not given), the growth inhibition is 54%.

In the case of `CC(CCCN(C)Cc1ccccc1)Nc1ccnc2cc(Cl)ccc12` (stereo not given), the growth inhibition is 99% (active).

In the case of `O=C(/C(Cl)=N/O)c1ccccc1`, the growth inhibition was 62%.

In the case of `CN(C)C1C[C@@H](O[Si](C)(C)C(C)(C)C)C=C1S(=O)(=O)c1ccccc1` (stereo not given in full), the growth inhibition is 4%.

Consider `Nc1nnc(Cc2ccc(Br)cc2)o1`, for which the growth inhibition is -12%.

For `CSc1nc(C)cc(SCc2ccc(Cl)cc2Cl)n1`, the growth inhibition was -2%.

In the case of `CC[N](CC)[Ge]([CH2]C)[CH2]C.CC[N](CC)[Ge]([CH2]C)[CH2]C`, the growth inhibition was 27%.

On to `Cc1c(-c2ccccc2)ccnc1/C=N/NC(=S)Nc1ccc(N(C)C)cc1`, for which the growth inhibition is 36%.

In the case of `Cc1cc(C)nc(NS(=O)(=O)c2ccc(Nc3c4ccccc4nc4c(C(=O)NC(CO)(CO)CO)cccc34)cc2)n1`, the growth inhibition is -3%.

Regarding `CCCC(CCC)NCCOC(=O)C(CC)c1ccccc1` (stereo not given), the growth inhibition is 4%.

Turning to `OCCc1ccc(-n2cnc3c(Nc4ccc(Cl)cc4)ncnc32)cc1`, the growth inhibition is 3%.

Take `Cc1cccc(N2C(=O)c3ccccc3C2(c2ccccc2)N2CCCCC2)c1` (stereo not given): the growth inhibition is -2%.

As for `CCCCN(CCO)CCNc1ccc(C)c2sc3ccccc3c(=O)c12`, the growth inhibition was 22%.

Consider `Cc1ccc(C)c(C(=O)CCN)c1`, for which the growth inhibition is 2%.

For `O=C1C(C(O)(C(F)(F)Cl)C(F)(F)Cl)CCCC1C(O)(C(F)(F)Cl)C(F)(F)Cl` (stereo not given), the growth inhibition is 96% (active).

Consider `CC(C)c1cc2c(cc1O)C(O)C1(O)CCCC(C)(C)[C@H]1CC2` (stereo not given in full), for which the growth inhibition was -3%.

`CN(C)[C@@H]1C(=O)C(C(=O)NCNc2nc3n[nH]nc3c(=O)[nH]2)=C(O)[C@@]2(O)C(=O)C3=C(O)c4c(O)cccc4[C@@](C)(O)[C@H]3C[C@@H]12`: the growth inhibition was 1%.

For `CCOC(=O)c1csc(=S)[nH]1`, the growth inhibition was 15%.

With `CC(=O)[O-].O=C(N/N=C/c1ccccc1[O-])c1ccccc1.[Zn+2]`, the growth inhibition is 9%.

`Clc1ccc(C(CCOc2ccccc2Br)Cn2ccnc2)c(Cl)c1` (stereo not given): the growth inhibition was 79% (active).

With `CCCC(C)C/C(C)=C\C(C)(C)C1CC(=O)N(CC)C1=O` (stereo not given), the growth inhibition is -3%.

With `CSC(SC)=C1C(=O)NC(Cc2ccccc2)C1=O` (stereo not given), the growth inhibition was 5%.

For `CCCCCCSc1nc2ccc(N=Cc3ccccc3O)cc2s1`, the growth inhibition is 86% (active).

For the compound `Cc1cc(C(=O)O)c(C)c2c1sc1ccccc12`, the growth inhibition is 0%.

As to `O=C(Nc1ccc(Cl)cc1)Nc1nnc2nc(C(C(=O)/C=C/c3ccccc3)c3nc4nnc(NC(=O)Nc5ccc(Cl)cc5)n4[nH]c3=O)c(=O)[nH]n12`, the growth inhibition is -6%.

`O=c1c(SSc2coc3ccccc3c2=O)coc2ccccc12`: the growth inhibition is 17%.

On to `C[n+]1c(/C=C/c2ccc(N3CCCC3)cc2)sc2ccccc21`, for which the growth inhibition was 85% (active).

Regarding `CCC(C(c1ccc(Cl)cc1)c1ccc(Cl)c(Cl)c1)[N+](=O)[O-]` (stereo not given), the growth inhibition is 1%.

Take `O=C1OC(C2OC(=O)C(=O)C2C(=O)c2ccc([N+](=O)[O-])cc2)C(C(=O)c2ccc([N+](=O)[O-])cc2)C1=O` (stereo not given): the growth inhibition was 6%.

With `O=[N+]([O-])c1ccc(O)c(C2CCCCC2)c1`, the growth inhibition was 87% (active).

Regarding `O=C1c2ccccc2C(=O)N1/N=C\c1ccccc1[N+](=O)[O-]`, the growth inhibition was -3%.

As for `CC(C)(C)C(=O)CC(=O)C(F)(F)C(F)(F)C(F)(F)F.CC(C)(C)C(=O)CC(=O)C(F)(F)C(F)(F)C(F)(F)F.CC(C)(C)C(=O)CC(=O)C(F)(F)C(F)(F)C(F)(F)F.[Gd]`, the growth inhibition was -7%.

Regarding `Oc1ccc(N=Nc2ccccc2)cc1`, the growth inhibition is 9%.

Consider `Cc1cc(NC(=S)SCc2ccc(F)cc2)ccc1Br`, for which the growth inhibition was 33%.

As for `OC(CN1CCc2ccccc2C1)c1ccc2ccccc2c1` (stereo not given), the growth inhibition was 25%.

For `O=C1C=C/C(=C(/c2ccc(O)c(O)c2)c2ccccc2S(=O)(=O)O)C=C1O`, the growth inhibition was 2%.

Turning to `Cc1cc(N)c2cc(NC(=O)Nc3ccc4nc(C)cc(N)c4c3)ccc2n1`, the growth inhibition is 99% (active).

In the case of `CC(=O)N/N=C1/CC[C@@]2(C)C(=CC[C@H]3C4CCC(C(C)CCCC(C)C)[C@@]4(C)CCC32)C1(C)C` (stereo not given in full), the growth inhibition was -12%.

On to `Cc1ncn(-c2ccccc2O)c1C`, for which the growth inhibition was -9%.

Turning to `Oc1ccc(-c2nnc(-c3ccccc3)nn2)cc1`, the growth inhibition was -121%.

The same assay, now with this note: S. cerevisiae mlh1 rad18 strain growth inhibition; at 50.0 µM (retest, dose inferred, filed as 5.0); stronger effect = higher value.
In the case of `CC1CCN(CCOC(=O)C(c2ccccc2)C2C=CCCC2)C1C` (stereo not given), the growth inhibition was 78% (active).

On to `CC(CCCN(C)Cc1ccccc1)Nc1ccnc2cc(Cl)ccc12` (stereo not given), for which the growth inhibition is 99% (active).

In the case of `O=C(/C(Cl)=N/O)c1ccccc1`, the growth inhibition is 99% (active).

Turning to `CN(C)C1C[C@@H](O[Si](C)(C)C(C)(C)C)C=C1S(=O)(=O)c1ccccc1` (stereo not given in full), the growth inhibition is 100% (active).

Consider `Nc1nnc(Cc2ccc(Br)cc2)o1`, for which the growth inhibition was 4%.

As to `CSc1nc(C)cc(SCc2ccc(Cl)cc2Cl)n1`, the growth inhibition was 21%.

As for `CC[N](CC)[Ge]([CH2]C)[CH2]C.CC[N](CC)[Ge]([CH2]C)[CH2]C`, the growth inhibition is 97% (active).

As to `Cc1c(-c2ccccc2)ccnc1/C=N/NC(=S)Nc1ccc(N(C)C)cc1`, the growth inhibition is 93% (active).

For `Cc1cc(C)nc(NS(=O)(=O)c2ccc(Nc3c4ccccc4nc4c(C(=O)NC(CO)(CO)CO)cccc34)cc2)n1`, the growth inhibition was 4%.

As to `CCCC(CCC)NCCOC(=O)C(CC)c1ccccc1` (stereo not given), the growth inhibition was 47%.

As to `OCCc1ccc(-n2cnc3c(Nc4ccc(Cl)cc4)ncnc32)cc1`, the growth inhibition is 95% (active).

As to `Cc1cccc(N2C(=O)c3ccccc3C2(c2ccccc2)N2CCCCC2)c1` (stereo not given), the growth inhibition is -9%.

For the compound `CCCCN(CCO)CCNc1ccc(C)c2sc3ccccc3c(=O)c12`, the growth inhibition is 99% (active).

In the case of `Cc1ccc(C)c(C(=O)CCN)c1`, the growth inhibition was 6%.

Turning to `O=C1C(C(O)(C(F)(F)Cl)C(F)(F)Cl)CCCC1C(O)(C(F)(F)Cl)C(F)(F)Cl` (stereo not given), the growth inhibition was 99% (active).

For `CC(C)c1cc2c(cc1O)C(O)C1(O)CCCC(C)(C)[C@H]1CC2` (stereo not given in full), the growth inhibition is 99% (active).

In the case of `CN(C)[C@@H]1C(=O)C(C(=O)NCNc2nc3n[nH]nc3c(=O)[nH]2)=C(O)[C@@]2(O)C(=O)C3=C(O)c4c(O)cccc4[C@@](C)(O)[C@H]3C[C@@H]12`, the growth inhibition was 4%.

Turning to `CCOC(=O)c1csc(=S)[nH]1`, the growth inhibition was 96% (active).

With `CC(=O)[O-].O=C(N/N=C/c1ccccc1[O-])c1ccccc1.[Zn+2]`, the growth inhibition was 91% (active).

Turning to `Clc1ccc(C(CCOc2ccccc2Br)Cn2ccnc2)c(Cl)c1` (stereo not given), the growth inhibition was 99% (active).

As to `CCCC(C)C/C(C)=C\C(C)(C)C1CC(=O)N(CC)C1=O` (stereo not given), the growth inhibition is 98% (active).

For `CSC(SC)=C1C(=O)NC(Cc2ccccc2)C1=O` (stereo not given), the growth inhibition is 68%.

Consider `CCCCCCSc1nc2ccc(N=Cc3ccccc3O)cc2s1`, for which the growth inhibition is 88% (active).

With `Cc1cc(C(=O)O)c(C)c2c1sc1ccccc12`, the growth inhibition is 81% (active).

`O=C(Nc1ccc(Cl)cc1)Nc1nnc2nc(C(C(=O)/C=C/c3ccccc3)c3nc4nnc(NC(=O)Nc5ccc(Cl)cc5)n4[nH]c3=O)c(=O)[nH]n12`: the growth inhibition was 8%.

On to `O=c1c(SSc2coc3ccccc3c2=O)coc2ccccc12`, for which the growth inhibition is 97% (active).

As for `C[n+]1c(/C=C/c2ccc(N3CCCC3)cc2)sc2ccccc21`, the growth inhibition is 98% (active).

With `CCC(C(c1ccc(Cl)cc1)c1ccc(Cl)c(Cl)c1)[N+](=O)[O-]` (stereo not given), the growth inhibition was 32%.

Turning to `O=C1OC(C2OC(=O)C(=O)C2C(=O)c2ccc([N+](=O)[O-])cc2)C(C(=O)c2ccc([N+](=O)[O-])cc2)C1=O` (stereo not given), the growth inhibition is 53%.

Turning to `O=[N+]([O-])c1ccc(O)c(C2CCCCC2)c1`, the growth inhibition is 99% (active).

On to `O=C1c2ccccc2C(=O)N1/N=C\c1ccccc1[N+](=O)[O-]`, for which the growth inhibition was 93% (active).

Turning to `CC(C)(C)C(=O)CC(=O)C(F)(F)C(F)(F)C(F)(F)F.CC(C)(C)C(=O)CC(=O)C(F)(F)C(F)(F)C(F)(F)F.CC(C)(C)C(=O)CC(=O)C(F)(F)C(F)(F)C(F)(F)F.[Gd]`, the growth inhibition was 93% (active).

With `Oc1ccc(N=Nc2ccccc2)cc1`, the growth inhibition was 98% (active).

`Cc1cc(NC(=S)SCc2ccc(F)cc2)ccc1Br`: the growth inhibition is 98% (active).

As for `OC(CN1CCc2ccccc2C1)c1ccc2ccccc2c1` (stereo not given), the growth inhibition was 82% (active).

Consider `O=C1C=C/C(=C(/c2ccc(O)c(O)c2)c2ccccc2S(=O)(=O)O)C=C1O`, for which the growth inhibition is 4%.

For the compound `Cc1cc(N)c2cc(NC(=O)Nc3ccc4nc(C)cc(N)c4c3)ccc2n1`, the growth inhibition is 99% (active).

Turning to `CC(=O)N/N=C1/CC[C@@]2(C)C(=CC[C@H]3C4CCC(C(C)CCCC(C)C)[C@@]4(C)CCC32)C1(C)C` (stereo not given in full), the growth inhibition was 90% (active).

On to `Cc1ncn(-c2ccccc2O)c1C`, for which the growth inhibition is 9%.

In the case of `Oc1ccc(-c2nnc(-c3ccccc3)nn2)cc1`, the growth inhibition is -147%.
